FPR binder: human FPR ligands by binding competition, primary screen, cell-based, FPRL1 counter-screen, flow cytometry; 24,000 tested, 0.74% active; inhibition, % (test concentration not listed); FPR-expressing cells, fluorescent ligand binding; fMet-Leu-Phe receptor (Homo sapiens), P21462;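 also: 0% = buffer wells and 100% = receptor blocker peptide wells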
FPRL1 ligand: human FPRL1 ligands by binding competition, primary screen, cell-based, FPR counter-screen, flow cytometry | FPRL1-expressing cells, fluorescent ligand binding inhibition | 24,000 tested, 0.3% active | inhibition, % (no concentration beside the values) | N-formyl peptide receptor 2 (Homo sapiens), P25090;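 also: 0% = buffer alone and 100% = receptor blocker peptide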
Target sequence (P25090 whole entry, looked up): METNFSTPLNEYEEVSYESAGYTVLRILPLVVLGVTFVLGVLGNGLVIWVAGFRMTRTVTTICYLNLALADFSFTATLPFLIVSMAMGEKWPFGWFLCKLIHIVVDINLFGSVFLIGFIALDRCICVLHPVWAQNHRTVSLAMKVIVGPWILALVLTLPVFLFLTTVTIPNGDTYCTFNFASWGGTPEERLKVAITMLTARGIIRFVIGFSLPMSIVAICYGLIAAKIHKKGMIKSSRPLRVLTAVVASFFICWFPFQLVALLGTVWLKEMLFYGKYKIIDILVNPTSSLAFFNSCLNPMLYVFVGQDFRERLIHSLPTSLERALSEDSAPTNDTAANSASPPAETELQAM
* marks the source's active call; other numbers are inactive results. This is a sample that favours compounds with a hit; in the whole collection about 1% have one here. Rule as the data show it: active = inhibition above about 30%; inconclusive = no clear call, values can overlap the other calls; inactive = below that.

SMILES	FPR binder	FPRL1 ligand
COC(=O)Cc1cc(=O)n2[nH]c(C)c(-c3ccccc3)c2n1	4.9	1.8
CCCCn1c(NC(=O)CC)c(C#N)c2nc3ccccc3nc21	48.2*	-0.7
CCn1c(SCC(=O)N2CCOCC2)nc(O)cc1=O	11.3	5.3
O=C1C(C23CC4CC(CC(C4)C2)C3)C(=O)N(c2ccccc2)N1c1ccccc1	73.1*	1.0
CC(C)C(c1nnnn1C1CCCC1)N1CCN(C(=O)c2ccco2)CC1 (centres undefined)	-6.2	2.4
Cc1[nH]nc2c1C(c1ccccc1)C1=C(CC(C)(C)CC1=O)N2 (centres undefined)	0.7	0.1
COc1ccc(OC)c(C2/C(=C(/O)c3ccc(C)cc3)C(=O)C(=O)N2Cc2ccco2)c1 (centres undefined)	-0.4	-6.4
Cc1cc(N2C(=O)C(=O)/C(=C(/O)c3ccc(F)cc3)C2c2cccc(Br)c2)no1 (centres undefined)	2.9	-18.3
COC(=O)C1=C(NC(=O)c2cccc(C)c2)CCS1	-3.1	2.7
O=C(NC1CCCC1)c1sc(=S)n2c1[nH]c(=O)c1ccccc12	94.8*	-0.5
COc1ccccc1C1/C(=C(/O)c2ccccc2)C(=O)C(=O)N1CC(C)C (centres undefined)	63.0*	-3.5
CCN(CC)S(=O)(=O)c1ccc(C(=O)NCc2n[nH]c(=S)n2Cc2ccccc2)cc1	-1.8	-13.6
O=C(NC1CCCCCC1)C1c2ccccc2C(=O)N1Cc1cccnc1 (centres undefined)	3.9	3.2
Cc1ccc(S(=O)(=O)N2CCN(Cc3cc(C(C)C)ccc3O)CC2)cc1	-6.8	-4.9
Cc1[nH]n2c(=O)cc(-c3ccc([N+](=O)[O-])cc3)nc2c1-c1ccccc1	69.6*	47.3*
COc1ccc(C2/C(=C(/O)c3ccccc3)C(=O)C(=O)N2CCO)cc1 (centres undefined)	9.4	-2.1
COc1ccc(S(=O)(=O)N2CCN(S(=O)(=O)c3ccc4c(c3)OCCO4)CC2)cc1C	-4.6	-5.9
O=C(NCc1ccco1)C1CCC(CNS(=O)(=O)c2cccc3cccnc23)CC1 (centres undefined)	-0.1	-2.8
CN1C(=O)CSc2ccc(NC(=O)NCCC3=CCCCC3)cc21	11.3	10.6
CCOCCCNC(=O)CC1Oc2ccc(C)cc2NC1=O (centres undefined)	4.5	5.9
COc1ccc(C2C(C(=O)NCCN3CCOCC3)c3ccccc3C(=O)N2C2CCCCC2)cc1 (centres undefined)	-1.3	1.3
CN1CCN(c2ccccc2NC(=O)C(Cc2ccccc2)n2cccc2)CC1 (centres undefined)	-1.1	-1.9
Cc1ccc(C2C3=C(CC(C)(C)CC3=O)Nc3[nH]c(=S)[nH]c(=O)c32)cc1 (centres undefined)	35.2*	-3.0
O=C(NC1CCCC1)C1c2ccccc2C(=O)N1C1CCCCC1 (centres undefined)	11.5	5.4
CCOC(=O)Cc1cc(=O)n2[nH]c(C)c(-c3ccc(Cl)cc3)c2n1	54.0*	0.9
SMILES	FPR binder	FPRL1 ligand
O=C(CSc1ncnc2ccccc12)N1CCN(c2ccccc2)CC1	-2.2	0.5
Cc1ccc(/C(O)=C2\C(=O)C(=O)N(CC(C)O)C2c2ccc(N(C)C)cc2)cc1 (centres undefined)	36.3*	23.8
Nc1c(N2CCCCC2)c(=O)[nH]c(=O)n1-c1ccccc1	-1.0	3.5
CCOC(=O)Cc1cc(=O)n2[nH]c(C)c(-c3ccc(OC)cc3)c2n1	43.6*	1.3
CCOC(=O)C1CCN(c2c(NCCCN3CCN(Cc4ccccc4)CC3)c(=O)c2=O)CC1	-6.3	5.9
O=C(NCc1cccnc1)C1c2ccccc2C(=O)N1C1CCCCCC1 (centres undefined)	62.5*	25.4
O=C(Cn1cnc2ccccc2c1=O)NCCC(=O)N1CCN(c2ccccc2)CC1	2.0	0.3
CCc1c(C(=O)NCc2ccc3c(c2)OCO3)[nH]c(C)c1C(C)=O	-2.0	7.9
COc1ccc(C2/C(=C(/O)c3ccccc3)C(=O)C(=O)N2CC(C)O)c(OC)c1 (centres undefined)	42.2*	6.7
C=CCn1c(SCCCC)nc(O)cc1=O	56.0*	-6.2
CC1(C)Cc2c(C#N)c(SCCC#N)nc(N3CCOCC3)c2CS1	4.5	-7.9
COc1cc(C2C(C(=O)c3ccco3)=C(O)C(=O)N2CCc2ccccc2)ccc1O (centres undefined)	62.8*	-2.5
COc1cc(C2C(C(=O)c3ccco3)=C(O)C(=O)N2Cc2cccnc2)cc(OC)c1OC (centres undefined)	-1.1	1.9
CCn1c(N)c(C(=O)NCC2CCCO2)sc1=S (centres undefined)	5.2	-0.4
Cc1nc2sc(C(c3cccc(F)c3)N3CCOCC3)c(O)n2n1 (centres undefined)	-3.5	4.0
COc1ccc(NC(=O)C2C(=O)N(CCO)C3(C)CC2c2ccccc2O3)cc1 (centres undefined)	18.5	15.7
COC(=O)c1[nH]c(C)c(/C(O)=C2\C(=O)C(=O)N(CCN3CCOCC3)C2c2cccs2)c1C (centres undefined)	54.2*	0.9
COc1ccccc1OCc1ccc(C(=O)Nc2ccncc2)o1	-3.7	-4.3
COc1ccc(N2C(=O)CCC(C(=O)N3CCOCC3)C2c2ccc(F)cc2)cc1 (centres undefined)	1.9	-4.6
CCSc1nc(O)c(C2OC(=O)c3c2ccc(OC)c3OC)c(=O)n1-c1ccccc1 (centres undefined)	34.3*	-0.5
Cc1[nH]n2c(=O)cc(C(C)C)nc2c1-c1ccccc1	-4.4	-0.8
CCCCn1c(NC(=O)c2ccccc2Cl)c(C#N)c2nc3ccccc3nc21	3.0	-0.7
CCCCNC(=O)CCCCCNS(=O)(=O)c1ccc(OC)cc1	-5.2	-7.4
Cc1c(NC(=O)c2ccc(Br)o2)c(=O)n(-c2ccccc2)n1C	-4.8	-6.5
CCCCCNC(=O)CCn1c(=O)oc2ccccc21	0.0	-0.3
SMILES	FPR binder	FPRL1 ligand
Cc1cc(SCC(N)=O)nc(SCC(=O)c2ccccc2)n1	48.2*	48.8*
O=C(CN(Cc1ccccc1F)S(=O)(=O)c1ccc(Cl)cc1)NCCCO	-10.8	-3.0
N[C@@H](Cc1ccc(O)c(I)c1)C(=O)O	51.4*	-2.6
COc1ccccc1-n1c(SC)nc(O)cc1=O	40.7*	-10.4
O=C(NC1(C(F)(F)F)C(=O)Nc2c1c(=O)[nH]c(=O)n2Cc1ccco1)C1CC1 (centres undefined)	-0.1	3.3
COC(=O)c1[nH]c(C)c(/C(O)=C2\C(=O)C(=O)N(CCN3CCOCC3)C2c2ccccc2OC)c1C (centres undefined)	4.3	13.9
CCOC(=O)c1oc2cc(O)c(CC)cc2c(=O)c1-c1ccc2c(c1)OCCO2	2.2	-1.8
CCCCCNC(CC(=O)Nc1ccc(OC)cc1)C(=O)O (centres undefined)	2.4	-2.0
COc1cccc(/C(O)=C2/C(=O)C(=O)N(Cc3ccco3)C2c2ccncc2)c1 (centres undefined)	11.6	-2.5
